# Molecular target: Fibroblast growth factor receptor 4 (Homo sapiens) (UniProt P22455)
# Settings: at 0.1 µM
# 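Also: values are mean percent inhibition of FGFR4.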
# Sequence of Fibroblast growth factor receptor 4 (Homo sapiens) (P22455 22-802 limits assumed): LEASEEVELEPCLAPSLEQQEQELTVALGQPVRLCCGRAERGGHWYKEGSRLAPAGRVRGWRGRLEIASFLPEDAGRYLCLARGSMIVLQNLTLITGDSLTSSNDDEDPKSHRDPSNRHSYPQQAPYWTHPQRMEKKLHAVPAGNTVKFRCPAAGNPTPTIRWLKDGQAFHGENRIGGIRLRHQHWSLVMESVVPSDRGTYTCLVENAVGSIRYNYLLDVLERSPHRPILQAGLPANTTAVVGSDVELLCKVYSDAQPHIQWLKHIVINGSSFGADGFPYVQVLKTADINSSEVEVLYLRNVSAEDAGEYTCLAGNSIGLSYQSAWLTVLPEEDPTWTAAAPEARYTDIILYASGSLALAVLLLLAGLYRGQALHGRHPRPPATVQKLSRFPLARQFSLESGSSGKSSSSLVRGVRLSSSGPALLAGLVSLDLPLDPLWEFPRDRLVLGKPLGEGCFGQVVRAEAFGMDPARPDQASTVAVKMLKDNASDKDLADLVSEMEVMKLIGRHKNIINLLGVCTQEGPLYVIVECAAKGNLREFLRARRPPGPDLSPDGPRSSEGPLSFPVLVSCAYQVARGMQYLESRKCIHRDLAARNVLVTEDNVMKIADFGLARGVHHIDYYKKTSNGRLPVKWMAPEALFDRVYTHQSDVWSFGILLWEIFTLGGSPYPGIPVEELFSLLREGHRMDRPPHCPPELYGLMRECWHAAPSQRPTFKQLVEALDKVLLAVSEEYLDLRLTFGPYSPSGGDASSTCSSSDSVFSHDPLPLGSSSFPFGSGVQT
row,Structure (SMILES),inhibition
1,COc1cccc(-n2ncc3c(N/N=C/c4ccc(C(=O)NCCN(C)C)cc4)ncnc32)c1,0.01%
2,O=C(O[C@H]1CN[C@H](C#Cc2cc3ncnc(Nc4ccc5c(cnn5Cc5ccccc5)c4)c3s2)C1)N1CCOCC1,0.54%
3,COc1cc(N2CCN(C(C)C)CC2)ccc1Nc1nc(Nc2cccc(F)c2C(=O)O)c2cc[nH]c2n1,-2.62%
4,COC(=O)Nc1nc2ccc(Oc3ccc(NC(=O)Nc4cc(C(F)(F)F)ccc4F)cc3)cc2s1,0.42%
5,CCS(=O)(=O)c1ccc(OC)c(Nc2ncc(-c3cccc(C(C)=O)c3)o2)c1,1.41%
6,CN(C)CCNC(=O)Nc1ccc(N(C)c2ccnc(Nc3ccc(CS(C)(=O)=O)cc3)n2)cc1,1.63%
7,CC1(C)CC(n2cnc(-c3ccc(F)cc3)c2-c2ccnc(N)n2)CC(C)(C)N1,-1.33%
8,CCS(=O)(=O)c1ccc(OC)c(Nc2ncc(-c3cccc(F)c3)o2)c1,5.31%
9,Fc1cccc(COc2ccc(Nc3ncncc3C#Cc3ccccc3)cc2Cl)c1,0.25%
10,COc1ccccc1-c1cc(/C=C2\C(=O)Nc3ncc(Br)cc32)cc(Br)c1O,-0.86%
11,OCCCNc1nccc(-c2c(-c3ccc(F)cc3)nn3cc(C(F)(F)F)ccc23)n1,1.17%
12,NS(=O)(=O)c1ccc(N/N=C2\C(=O)Nc3cccc(CCc4ccncc4)c32)cc1,4.76%
13,O=C1Nc2ccccc2/C1=C1\CCc2cc(O)ccc21,-1.94%
14,COc1cccc(Nc2nccc(-c3cnn4ncccc34)n2)c1,1.56%
15,CS(=O)(=O)Nc1ccc(-c2cc(-c3ccccc3)cc(C(N)=O)c2N)cc1,0.07%
16,O=C(Nc1n[nH]c2nnc(-c3cccnc3)cc12)C1CC1,2.02%

row,Structure (SMILES),inhibition
1,CN1CCC(n2cnc(-c3ccc(F)cc3)c2-c2ccnc(NCCO)n2)CC1,-1.01%
2,COc1cc2c(cc1Nc1nc(Nc3cccc(F)c3C(N)=O)c3cc[nH]c3n1)N(C(=O)CN1CCN(C(C)C)CC1)CC2,1.09%
3,COc1ccc2ncn(-c3cc(O[C@H](C)c4ccccc4C(F)(F)F)c(C(N)=O)s3)c2c1,0.21%
4,O=C(O[C@H]1CN[C@H](C#Cc2cc3ncnc(Nc4ccc5c(ccn5Cc5cc(F)ccc5F)c4)c3s2)C1)N1CCOCC1,-1.92%
5,c1ccc(-c2n[nH]cc2-c2ccnc(-c3ccc(OCCn4ccnc4)cc3)c2)nc1,1.45%
6,CCn1c(-c2nonc2N)nc2cncc(C(=O)NCCNC)c21,0.72%
7,COc1cc(N2CCN(C(C)C)CC2)ccc1Nc1nc(Nc2cccc3ncccc23)c2cc[nH]c2n1,0.6%
8,Cc1cc(O)cc(C)c1/C=C/c1cncc(C(N)=O)c1,-4.55%
9,FC(F)(F)CNc1nccc(-c2cnn3ncccc23)n1,1.62%
10,COc1ccc(-c2nn3ncccc3c2-c2ccnc(Nc3ccc(F)c(F)c3)n2)cc1,1.42%
11,COc1ccc(Nc2ncc(-c3ccccc3)o2)cc1OC,0.41%
12,CS(=O)(=O)CCNCc1ccc(-c2ccc3ncnc(Nc4ccc(OCc5cccc(C(F)(F)F)c5)cc4)c3c2)o1,4.16%
13,CNC(=O)c1ncccc1Nc1nc(Nc2cc3c(cc2OC)CCCN3C(=O)CN(C)C)nc2[nH]ccc12,2.18%
14,CS(=O)(=O)Nc1ccc(-c2ccc3c(NC(=O)C4CC4)n[nH]c3c2)cc1,-2.39%
15,CN(c1ccc(NC(=O)NCCN2CCOCC2)cc1)c1ccnc(Nc2ccc(CS(C)(=O)=O)cc2)n1,1.27%

# Source: ChEMBL document CHEMBL1961873, “Compounds: GSK PKIS; Assays: Nanosyn kinase panel” (2012)
